CD40 NFkB inh – inhibitors of CD40-induced NF-kB signaling, primary screen, BL2 cells, luciferase reporter, single point. AID 1053188, 2014. inhibition, % at 10 µM. CD40L-induced, 4 h. 83,000 compounds, 0.94% hits;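 active = mean inhibition of at least 50% with a set share of replicates also reaching that level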;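 note: 0% = neutral control wells and 100% = IKK inhibitor VII at 50 µM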
* = called active by the depositor; [ ] = another dose, or the depositor's remark. The full list was thinned out, with hits kept by preference.

How did COc1ccc(S(=O)(=O)N(C)C[C@H]2Oc3ccc(NC(=O)Nc4ccc(C(F)(F)F)cc4)cc3C(=O)N([C@@H](C)CO)C[C@H]2C)cc1 do in these assays?
CD40 NFkB inh: 61*[25 µM]

How did COc1cccc(C(=O)Nc2ccc3c(c2)OC[C@@H](C)N(C(=O)C2CCCC2)C[C@H](C)[C@@H](OC)CN(C)C3=O)c1 do in these assays?
CD40 NFkB inh: -4

Results for C[C@@H]1CN([C@@H](C)CO)C(=O)c2cc(NS(=O)(=O)c3ccc(Cl)cc3)ccc2O[C@@H]1CN(C)CC1CCCCC1 ?
CD40 NFkB inh: 6[25 µM]

Results for Cn1c(SSc2ccc(-c3cccnc3)n2C)ccc1-c1cccnc1 ?
CD40 NFkB inh: 48*

What do the screens show for `CN1[C@H](C(=O)NC2CCC2)[C@@H](CO)[C@@H]2Cn3c(ccc(-c4cccc(F)c4)c3=O)[C@@H]21`?
CD40 NFkB inh: 0

How did COc1ccc2c3c([nH]c2c1)[C@H](CO)N(CC1CC1)CC31CCN(S(=O)(=O)c2cccc(F)c2)CC1 do in these assays?
CD40 NFkB inh: 7[25 µM]

Results for O=C(CCN1CCCCC1)NCC[C@@H]1CC[C@H](NS(=O)(=O)c2cccc(Cl)c2)[C@@H](CO)O1 ?
CD40 NFkB inh: 3[25 µM]

What do the screens show for `CC(NCC(O)CP(=O)(O)CC1CCCCC1)c1ccc(Cl)c(Cl)c1` (stereo not drawn)?
CD40 NFkB inh: 2[25 µM]

What do the screens show for `COC(=O)C12OCC34C(CC5C(C)=C(O)C(=O)CC5(C)C3C(O)C1O)OC(=O)C(OC(=O)C=C(C)C)C24` (stereo not drawn)?
CD40 NFkB inh: 103*

How did COC(=O)c1nn(-c2ccccc2)c(-c2ccccc2)c1C(=O)c1ccccc1 do in these assays?
CD40 NFkB inh: 7

What do the screens show for `C[C@H]1CN(C)C(=O)c2cccnc2O[C@H]1CN(C)S(C)(=O)=O`?
CD40 NFkB inh: -1

Results for COc1ccccc1C#Cc1ccc([C@@H]2[C@@H](C#N)N(C(=O)C3CCCCC3)[C@@H]2CO)cc1 ?
CD40 NFkB inh: -1

How did COc1cccc(CNC(=O)[C@@H]2N[C@@H]3c4ccc(/C=C/c5ccccc5)c(=O)n4C[C@@H]3[C@H]2CO)c1 do in these assays?
CD40 NFkB inh: -4[25 µM]

What do the screens show for `O=C1C(=NO)CCc2ccccc21`?
CD40 NFkB inh: 35*

Results for C[C@@H]1CN([C@@H](C)CO)C(=O)Cc2cc(NS(=O)(=O)c3ccc(F)cc3)ccc2O[C@@H]1CN(C)Cc1ccncc1 ?
CD40 NFkB inh: 3[25 µM]

How did C[C@H]1CN([C@@H](C)CO)C(=O)c2c(c3ccccc3n2C)-c2ccccc2CO[C@H]1CN(C)S(=O)(=O)c1ccc([N+](=O)[O-])cc1 do in these assays?
CD40 NFkB inh: 73*[25 µM]

What do the screens show for `COc1ccc(NC(=O)Nc2ccc3c(c2)C(=O)N([C@H](C)CO)C[C@H](C)[C@H](CN(C)Cc2ccc(C(F)(F)F)cc2)OCCCC[C@@H](C)O3)cc1`?
CD40 NFkB inh: -2

What do the screens show for `CN(CC(=O)N1CCCCC1)S(=O)(=O)c1ccc(Cl)cc1`?
CD40 NFkB inh: -8

What do the screens show for `CN1CCN(Cc2nc3c(c(=O)n(C)c(=O)n3C)n2CCCc2ccccc2)CC1`?
CD40 NFkB inh: 3

Results for COc1ccc(-c2ccc3n(c2=O)C[C@H]2[C@H](CO)[C@@H](C(=O)N(C)C)[C@@H]3N2C(=O)c2cnccn2)cc1 ?
CD40 NFkB inh: 5[25 µM]

What do the screens show for `CCCNC(=O)Nc1ccc2c(c1)C(=O)N(C)C[C@@H](OC)[C@H](C)CN(C(=O)C1CCC1)[C@H](C)CO2`?
CD40 NFkB inh: -6

How did Cc1ccc(-c2nn3c(C)nnc3c3ccccc23)cc1S(=O)(=O)NCc1ccccc1 do in these assays?
CD40 NFkB inh: 44*

Results for Nc1c(S(=O)(=O)c2ccccc2)c2nc3ccccc3nc2n1CCN1CCOCC1 ?
CD40 NFkB inh: 10

How did CCCC(C)Sc1nc2c([nH]1)c(=S)n(C)c(=O)n2C (stereo not drawn) do in these assays?
CD40 NFkB inh: 93*

How did C(=Cc1cnc2ccccc2n1)c1ccc2c(c1)OCO2 do in these assays?
CD40 NFkB inh: 98*

Results for O=C(C1CC1)N1C[C@@H]2[C@H](c3ccccc31)[C@@H](CO)N2C(=O)Nc1cccc(F)c1 ?
CD40 NFkB inh: -2

How did C[C@@H]1CN([C@H](C)CO)C(=O)Cc2cc(NS(C)(=O)=O)ccc2O[C@@H]1CN(C)Cc1ccc(C(=O)O)cc1 do in these assays?
CD40 NFkB inh: -1

Results for COCc1cc(CN2CCCC2)c(O)c2ncccc12 ?
CD40 NFkB inh: 10

Results for COc1cccc(-c2ccc3c(c2)[C@@H]2[C@@H](CCN2S(=O)(=O)C2=NC(C)C=N2)[C@H](CO)N3C)c1 (stereo partly drawn) ?
CD40 NFkB inh: -8[25 µM]

How did COc1cccc(S(=O)(=O)N2CC[C@@H]3[C@H]2c2cc(C#Cc4cccnc4)ccc2N(C)[C@H]3CO)c1 do in these assays?
CD40 NFkB inh: 0[25 µM]

How did CN(C)CC(=O)Nc1ccc2c(c1)[C@H]1C[C@H](CC(=O)NCc3cccc(F)c3)O[C@H](CO)[C@H]1O2 do in these assays?
CD40 NFkB inh: -3[25 µM]

How did Cc1ccc(Nc2ncccc2C(=O)O)cc1C do in these assays?
CD40 NFkB inh: -63

What do the screens show for `CCCNC(=O)N1CCC2(CC1)CN(C(=O)CC1CC1)[C@H](CO)c1c2c2ccc(OC)cc2n1C`?
CD40 NFkB inh: -3[25 µM]

How did Cc1cccnc1NCc1ccc(O)c2ncccc12 do in these assays?
CD40 NFkB inh: 59*

How did N#C[C@@H]1[C@@H](c2ccccc2C2=CCCCC2)[C@@H](CO)N1C(=O)CN1CCOCC1 do in these assays?
CD40 NFkB inh: 13[25 µM]

How did N#C[C@@H]1[C@H](c2ccc(C#Cc3cccc(F)c3)cc2)[C@@H](CO)N1C(=O)C1CCC1 do in these assays?
CD40 NFkB inh: 99*

Results for OC(CN1CCOCC1)Cn1c(-c2cccc(Cl)c2)nc2ccccc21 (stereo not drawn) ?
CD40 NFkB inh: 0

Results for O=C(Nc1ccc2[nH]ccc2c1)c1cccs1 ?
CD40 NFkB inh: -56

What do the screens show for `CCCN(CC(=O)Nc1ccccc1OC)C(=O)c1ccccn1`?
CD40 NFkB inh: -2

How did COc1cccc(NC(=O)C[C@H]2CC[C@@H]3[C@H](COc4ccc(NS(=O)(=O)c5cccc(F)c5)cc4C(=O)N3C)O2)c1 do in these assays?
CD40 NFkB inh: -12[25 µM]

Results for O=C(C[C@H]1C[C@H]2c3cc(NS(=O)(=O)c4ccc(F)cc4)ccc3O[C@H]2[C@H](CO)O1)NCc1cccnc1 ?
CD40 NFkB inh: 1[25 µM]

What do the screens show for `C[C@H]1CN([C@@H](C)CO)C(=O)c2c(c3ccccc3n2C)-c2ccccc2CO[C@@H]1CN(C)C(=O)c1cc(Cl)cc(Cl)c1`?
CD40 NFkB inh: 40[25 µM]

What do the screens show for `O=C(C[C@H]1C[C@@H]2c3cc(NC(=O)NC4CCCC4)ccc3O[C@@H]2[C@H](CO)O1)NCCc1ccccc1`?
CD40 NFkB inh: -9

How did CN(C)CC(=O)N1[C@@H]2c3ccc(C4=CCCC4)c(=O)n3C[C@H]1[C@H](CO)[C@H]2C(=O)NCC1CC1 do in these assays?
CD40 NFkB inh: 1

How did Cc1ccc(NCC(=O)N/N=C/c2ccncc2)cc1 do in these assays?
CD40 NFkB inh: 5

How did COc1ccc(S(=O)(=O)N(C)C[C@@H]2Oc3c(NC(=O)Nc4c(C)noc4C)cccc3C(=O)N([C@H](C)CO)C[C@@H]2C)cc1 do in these assays?
CD40 NFkB inh: -26[25 µM]

How did C[C@@H]1CN([C@@H](C)CO)C(=O)c2c(c3ccccc3n2C)-c2ccccc2CO[C@H]1CN(C)C(=O)Nc1cccc(C(F)(F)F)c1 do in these assays?
CD40 NFkB inh: 70*[25 µM]

Results for COc1ccc(-c2cnc3n2CCCCC3)cc1 ?
CD40 NFkB inh: 2

Results for O=C(C1CCOCC1)N1CC(=O)N2[C@@H](CO)[C@H](c3ccc(C#CCc4ccccc4)cc3)[C@@H]2C1 ?
CD40 NFkB inh: 4[25 µM]

Screening results as filed in PubChem.
